# Reference: the supplement of paper PMC6555819
# Legend:
# Assay in all cases: PBM binding z-score (relative to random genomic background probes); higher = stronger binding; sequences stand for … in GC…GCGATTGACAGCGTAGAATGAAGG
# [1] = test system: FXR:RXRa (NR concentration 270 nM, RXRa partner concentration 90 nM)
# Summary of the method: (§1)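 Custom Agilent 4×180K protein-binding microarrays carried double-stranded probes. Their 34-nt variable regions held direct-repeat seeds, single-nucleotide variants, half-site ablations and random human genomic background sequences. Arrays were incubated 1 h with ligand-free nuclear receptor dimers in PBS pH 7.4, 2% milk, 0.02% Triton X-100, 1 mM DTT, 0.2 mg/mL BSA and 0.4 mg/ml salmon testes DNA. Antibodies against each partner (one per run) detected binding, and scanned fluorescence was regression-normalized. Binding z-scores use random background probes as reference.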
# [2] = test system: LXRa:RXRa (NR concentration 270 nM, RXRa partner concentration 90 nM)
# Summary of the method: as §1
# [3] = test system: LXRa homodimer (NR concentration 270 nM)
# Summary of the method: as §1
# [4] = test system: LXRb:RXRa (NR concentration 270 nM, RXRa partner concentration 90 nM)
# Summary of the method: as §1
# [5] = test system: LXRb homodimer (NR concentration 270 nM)
# Summary of the method: as §1
# [6] = test system: PPARa:RXRa (NR concentration 270 nM, RXRa partner concentration 90 nM)
# Summary of the method: as §1
# [7] = test system: PPARg:RXRa (NR concentration 180 nM, RXRa partner concentration 90 nM)
# Summary of the method: as §1
# [8] = test system: PPARg:RXRa 270nM:90nM, anti-RXR (NR concentration 270 nM, RXRa partner concentration 90 nM)
# Summary of the method: as §1
# [9] = test system: PPARg:RXRa 30nM:10nM, anti-RXR (NR concentration 30 nM, RXRa partner concentration 10 nM)
# Summary of the method: as §1
# [10] = test system: PPARg:RXRa 90nM:30nM, anti-RXR (NR concentration 90 nM, RXRa partner concentration 30 nM)
# Summary of the method: as §1
# [11] = test system: PPARg:RXRa DBDmut IVT, anti-RXR (DBD mutation: RXRa K156A/R161A, NR concentration 270 nM, RXRa partner concentration 90 nM)
# Summary of the method: as §1
# [12] = test system: PPARg:RXRa IVT, anti-PPARg (NR concentration 270 nM, RXRa partner concentration 90 nM)
# Summary of the method: as §1
# [13] = test system: PPARg DBDmut:RXRa IVT, anti-PPARg (DBD mutation: PPARg1 K132A/R137A, NR concentration 270 nM, RXRa partner concentration 90 nM)
# Summary of the method: as §1
# [14] = test system: PPARg DBDmut IVT, anti-PPARg (DBD mutation: PPARg1 K132A/R137A, NR concentration 270 nM)
# Summary of the method: as §1
# [15] = test system: PPARg homodimer (NR concentration 180 nM)
# Summary of the method: as §1
# [16] = test system: PXR:RXRa (NR concentration 270 nM, RXRa partner concentration 90 nM)
# Summary of the method: as §1
# [17] = test system: PXR homodimer (NR concentration 270 nM)
# Summary of the method: as §1
# [18] = test system: RARa:RXR (NR concentration 270 nM, RXRa partner concentration 90 nM)
# Summary of the method: as §1
# [19] = test system: RARa homodimer (NR concentration 270 nM)
# Summary of the method: as §1
# [20] = test system: RARb:RXRa (NR concentration 270 nM, RXRa partner concentration 90 nM)
# Summary of the method: as §1
Sequence,PBM binding z-score [1],PBM binding z-score [2],PBM binding z-score [3],PBM binding z-score [4],PBM binding z-score [5],PBM binding z-score [6],PBM binding z-score [7],PBM binding z-score [8],PBM binding z-score [9],PBM binding z-score [10],PBM binding z-score [11],PBM binding z-score [12],PBM binding z-score [13],PBM binding z-score [14],PBM binding z-score [15],PBM binding z-score [16],PBM binding z-score [17],PBM binding z-score [18],PBM binding z-score [19],PBM binding z-score [20]
TCATATAGGTAATACAGGTGAATGTCGGCATCTA,1.12,1.39,0.495,0.986,0.337,1.84,1.73,2.58,4.19,3.28,4.3,3.5,1.54,1.28,1.27,0.727,0.579,1.2,1.94,0.634
ATCGAAAGGTCGAAGGTGAGTAGACCCACCCGAA,4.66,3.33,-0.000535,2.34,0.52,4.56,4.92,4.7,1.93,4.2,-0.178,1.89,-0.438,0.456,1.74,2.69,0.121,4.23,0.557,3.83
ATCTCTAGGTAAAGATTGTTCAGTGAATGCAAAT,0.226,0.124,0.091,0.234,0.621,0.0998,0.137,0.495,0.342,0.381,2.3,1.85,0.903,0.841,0.219,0.132,0.182,0.436,1.35,0.105
CCTCGGAGGACACAAGGTCAGAGCTGTCCGCTTT,1.95,2.18,0.422,1.25,-0.693,2.17,0.424,1.15,-0.626,0.468,0.831,0.883,-1.16,-1.74,1.72,2.35,0.133,2.25,0.096,3.46
AGAACGAGGGCAATGAGATGATAGCACGGGTGGC,0.277,0.121,-0.31,-0.282,-0.486,1.02,1.58,0.593,0.201,0.528,3.28,2.47,1.03,0.417,0.45,0.149,0.0572,0.235,0.363,2.05
GCTATTAGTTGAAAGGGCGACCGAATGATTCTCG,-0.184,0.0609,-0.118,0.0118,-0.239,0.973,1.72,3.27,1.2,3.05,0.652,-0.0504,-0.223,-0.65,0.251,-0.1,-0.523,0.097,-0.0879,0.699
TCTAGTTGGTCAAAGGTCACACAATCGAAATGCG,5.53,5.9,3.73,5.66,2.13,6.6,11.8,9.87,11.7,11.4,3.58,6.28,1.49,2.13,4.36,5.97,2.1,7.76,3.91,5.16
AGAATGAGGCTATACGTAGATCAGGGAAGAAAGT,-0.393,-0.526,-0.213,-0.708,-0.243,0.0162,0.801,0.267,0.101,0.251,1.49,0.333,0.633,0.637,-0.215,-0.274,-0.0563,-0.0968,-0.0794,0.153
TCTTGTAGATCAACAGGAGGTTACGAAAGATCGA,0.309,1.28,0.0638,0.991,-0.0897,1.55,0.26,1.65,2.53,1.91,1.67,1.04,0.791,0.725,0.494,0.945,0.0297,1.38,-0.191,0.551
CCGCCTAGGTCAGGGCCAGTATAGGAGGAACGTT,1.6,1.11,-0.253,1.1,-0.93,2.15,0.674,0.881,-0.497,-0.0982,0.73,1.29,-1.13,-2.07,0.393,0.629,-0.663,1.47,-0.0818,3.43
CATACAGGGTCAGCTAGGCAAGAGTAGGGACGGC,4.09,2.76,-0.331,1.96,0.0161,4.34,3.37,3.02,0.458,1.77,0.883,2.27,0.128,0.564,1.62,1.97,-0.336,2.62,0.47,3.91
CCTGACGGGTCACTGACAGGTTATAGCATTTGGA,4.19,3.46,0.214,2.64,-0.319,4.19,2.56,2.71,0.481,1.8,1.12,1.82,0.147,-0.292,3.03,3.08,-0.179,4.01,0.536,3.69
CCTATTAGTTGACCATACGGGCAACCGAAGCTCG,0.382,0.294,0.419,0.323,0.519,-0.224,0.305,-0.0431,-0.298,-0.186,0.407,0.329,0.889,0.71,1.39,-0.0836,0.786,-0.218,1.26,0.631
